This passage reports INHIBITION results from ChEMBL document CHEMBL4513216, “Probing the Open Global Health Chemical Diversity Library for Multistage-Active Starting Points for Next-Generation Antimalarials” (ACS Infect Dis, 2020).

Molecules are shown by their SMILES. Hit rate of the full screen: of about 69,000 compounds, about 8,600 (12%) showed an effect of 50% or more. Many of the other results were omitted from the sample, so strong results are more common in it than they were.

The assay concerns Plasmodium berghei. Kind of assay: Screen against P. berghei liver stage (PbLuc), transformed with Luciferase, at 10uM. To be noted: tested at 10 uM. It is filed as functional, HepG2.
For `O=C(Cc1cccc2ccccc12)N1CCC(Nc2cccnn2)CC1`, the INHIBITION turned out to be -9.76%.
`Nc1cc2c(nn1)CCN(C(=O)CCC1CCCCC1)C2`: the INHIBITION was determined as 62.6%.
Turning to `c1cncc(COCc2nnc3n2CCN(Cc2cccs2)C3)c1`, the INHIBITION is -8.94%.
The figure for `Cc1ccc(C(=O)N2C[C@H]3CCCC(OCc4cccnc4)[C@H]3C2)cn1` (stereo partly specified) is 27.6%; for `Cc1cc(C(=O)N2CCCC(c3cc(C(F)(F)F)[nH]n3)C2)on1` (stereo unspecified) it is 33.8%; for `Cn1cccc1C(=O)N1CC[C@H]2[C@@H]1CCC(=O)N2CC1CC1` it is 54.1%.
With `Cc1c(NC(=O)c2cnc[nH]2)cccc1C(=O)NC(C)(C)C`, the INHIBITION was found to be 34.5%.
`Cc1cnn(CC2CCCN2C(=O)CCc2c(C)noc2C)c1` (stereo unspecified): the INHIBITION is 17.3%.
As to `NC(=O)N1CC[C@H](O)[C@@H]1Cc1cccnc1`, the INHIBITION is 38.1%.
`NC(=O)C1CCN(c2nc3nccc(-c4ccncc4)c3c(=O)[nH]2)CC1`: the INHIBITION is 41.6%.
As to `CN(Cc1ccc(C(=O)Nc2sccc2C#N)cc1)Cc1ccno1`, the INHIBITION was determined as 15.9%.
Regarding `Cc1ccc(C(C)N(C)Cc2nc3c(cnn3C)c(=O)[nH]2)s1` (stereo unspecified), the INHIBITION was -30.38%.
`Cc1cc(C(=O)N2CCN(Cc3ccsc3)CC2)c(C)n1C1CC1`: the INHIBITION turned out to be -1.14%.
Consider `Cc1noc(C)c1CN(C)C(C)c1cccs1` (stereo unspecified), for which the INHIBITION is 46.4%.
Turning to `CN(C)c1nc2c(c(N3CCC(O)CC3)n1)CN(CC1CCNC1)CC2` (stereo unspecified), the INHIBITION worked out at 18.5%.
The figure for `CC(=O)c1cccc(OCC(=O)NS(=O)(=O)c2cccs2)c1` is 2.97%; for `Cc1ccc(C(C)NC(=O)N2CCNC(=O)CC2)cc1F` (stereo unspecified) it is 42.3%; for `Cn1cc(C(=O)N[C@@H]2CN(Cc3ccc(F)cc3)[C@@H]3CCCO[C@@H]32)cn1` it is -17.1%.
Regarding `O=C(Cn1ccnc1)N1C[C@@H]2CC[C@H](Oc3cccc(F)c3)[C@@H]2C1`, the INHIBITION is reported as 1.5%.
In the case of `COc1ccc(Oc2ncccc2NC(=O)N2CC[C@H](O)C2)cc1`, the INHIBITION was determined as 16.3%.
Take `CNC(=O)C1(C)CCCN(c2cnccn2)C1` (stereo unspecified): the INHIBITION is -26.2%.
For `CCC1(c2ccc(NS(=O)(=O)N(C)C)cc2)CCC(=O)NC1=O` (stereo unspecified) the value was 18.9%; for `CC(=O)N1CCC(c2ccnc(Nc3cncnc3)n2)CC1`, -2.11%; for `CC(C)N1CC[C@H]2[C@H](C[C@@H](Cn3cncn3)N2c2nccs2)C1`, 0.71%.
The figure for `N#Cc1ccc(C(=O)N2CCC(Oc3ccc(C#N)cn3)CC2)cc1` is 32.2%.
For `CN1CCN(c2ccc(NS(=O)(=O)c3ccc(Cl)s3)cc2C(=O)O)CC1` the value was -12.6%; for `Cc1ccc(S(=O)(=O)N2CCC(Cn3cc(C(C)(C)N)nn3)CC2)s1`, 61.8%; for `Fc1ccccc1CN1CCCN(c2ncnc3[nH]ccc23)CC1`, 26.9%.
With `Cc1ccc(OCCC(=O)NC2CCc3nc(C)cn3C2)cc1` (stereo unspecified), the INHIBITION is listed as 5.53%.
For `Cc1cc(CN(CCO)c2ccccc2)on1` the value was 45.5%.
As to `Cc1ccccc1C(=O)N1C[C@@H]2CCN(c3cccnc3)C[C@@H]2C1`, the INHIBITION is on record as 68.4%.
Regarding `NC1CCC(n2cc(C(=O)NC3CCc4ccccc4C3)nn2)CC1` (stereo unspecified), the INHIBITION was 25.5%.
For `O=C(c1ccc2nncn2c1)N1CCCCC1Cn1cccn1` (stereo unspecified), the INHIBITION was determined as 54.4%.
As for `COc1ncc(NCc2cc(C#N)cs2)cc1C(N)=O`, the INHIBITION turned out to be 11.4%.
With `CCNC(=O)CN1CCc2c(Br)ccc(F)c2C1`, the INHIBITION was determined as -18.3%.
For `CC(C)OC[C@H]1CCC[C@]12CN(S(=O)(=O)c1cccs1)CCO2` the value was 45.2%.
Take `O=C(c1cccnc1)N1CCC[C@]2(C[C@H](Oc3ncccc3F)CO2)C1`: the INHIBITION was -7.59%.
Turning to `CNC(=O)[C@H]1C[C@H]2OCC[C@H]2N(CCOc2ccc(Cl)cc2)C1`, the INHIBITION is recorded as -52.3%.
Regarding `CCn1cnnc1CNC(=O)c1cc(Cl)ccc1F`, the INHIBITION is given as 56.4%.
For `O=C(COC1CCCC1)NCCc1nc(-c2ccccn2)cs1` the value was 30.8%; for `CCc1c(C)[nH]c2cc(C3CCN(Cc4ccncc4C)C3)nn2c1=O` (stereo unspecified), 38.8%; for `CNC(=O)NC(=O)CSc1ccc2c(c1)CCC2`, 54.3%.
As to `CC(=O)N[C@@H]1Cc2ccccc2[C@H]1Nc1nnc(C2CC2)o1`, the INHIBITION was 52.6%.
As to `Cc1ccc(C(=O)N2CCC3(CCCN(c4ncc(F)cn4)C3)C2)cn1` (stereo unspecified), the INHIBITION was 36.7%.
For `NC1CC(C(F)(F)F)=NC=C1c1ccc(Cl)cc1` (stereo unspecified) the value was 59%.
The figure for `CCS(=O)(=O)N1C[C@@H]2COC[C@@H](Cc3nc(C)no3)[C@@H]2C1` is 12.1%; for `CC(C)OCCCNC(=O)CN1C=Nc2ccccc2S1(=O)=O` it is 12.7%.
Regarding `CC(C)NC(=O)NCc1ccc(C(=O)NC(C)Cn2cccn2)cc1` (stereo unspecified), the INHIBITION is 3.73%.
Regarding `c1cc(CN2C[C@H](OCC3CCOCC3)[C@H]3COC[C@H]32)co1`, the INHIBITION turned out to be 57.3%.
The figure for `CCN(Cc1c(F)cccc1Cl)c1cc(C2CCNCC2)nc(C)n1` is 39.6%; for `CN1CCN(C2COC3(CCN(Cc4ccsc4)CC3)C2)CC1` (stereo unspecified) it is 54.4%.
On to `Cc1cc(C(=O)NCCN2CCC(C)CC2)nn1C(C)(C)C`, for which the INHIBITION is listed as 36.8%.
Consider `COC(=O)CNC(=O)c1nc(-c2ccccc2OC)c2cnccn12`, for which the INHIBITION is recorded as 54.9%.
As to `c1cc2c(c(-c3cc(N4CCOCC4)ncn3)c1)CCNC2`, the INHIBITION was 58.6%.
The figure for `CCn1c(C)nnc1SCCNC(=O)c1sc(C(C)C)nc1C` is -12.1%; for `Cc1cnn(C2CN(CC(=O)NCCOc3ccccc3)C2)c1` it is 3.15%.
For the molecule `Cc1nnc2n1CCN(Cc1ccc3c(c1)OCCO3)C2`, the INHIBITION is recorded as 33.8%.
In the case of `O=C(CN1CCCC1)Nc1c2c(cc3c1CCC3)CCC2`, the INHIBITION is listed as -3.47%.
For `CCC(N)c1ccccc1OCC(=O)N1CCCC1` (stereo unspecified) the value was -42.3%.
The figure for `O=S(=O)(c1ccccc1)N1CCC2(CCCN2Cc2ccccc2Cl)C1` (stereo unspecified) is 60.2%; for `CN(C)C(=O)COCC1CN(Cc2ccoc2)Cc2ncn(C)c21` (stereo unspecified) it is 12.5%; for `N#Cc1ccc(OCCNCCn2cccn2)cc1` it is 27.6%.
Take `c1cc(-c2nnc([C@H]3CCN(C4CCOCC4)C3)o2)ccn1`: the INHIBITION is on record as 54%.
For the molecule `COCc1noc(CCNc2ncnc3c2CCNCC3)n1`, the INHIBITION is on record as -58%.
Take `COCCN(Cc1ccncc1)C(=O)C1COc2ccccc2C1` (stereo unspecified): the INHIBITION is 45.8%.
With `Cc1sc2c(C3CCCN(C(C)C)C3)nc(C)n2c1C` (stereo unspecified), the INHIBITION is on record as -12.9%.
Consider `CCN(Cc1ccc(N(C)C)cc1)S(=O)(=O)c1cc(Br)ccc1OC`, for which the INHIBITION is 7.65%.
For the molecule `N#Cc1c(C2CC2)cc(-c2ccc(O)cc2)nc1N`, the INHIBITION came to -14.9%.
In the case of `CN1CCC(c2cccc(Cc3ccc(F)cc3)n2)CC1`, the INHIBITION amounted to 35.8%.
Turning to `Cc1noc(C(C)N(C)CC(=O)NCCc2ccc(Cl)cc2)n1` (stereo unspecified), the INHIBITION came to -9.3%.
For the molecule `Cn1c(=O)oc2cc(S(=O)(=O)N3CCC(c4ccccc4)C3)c(Cl)cc21` (stereo unspecified), the INHIBITION is on record as 55%.
